The source of these data is PubChem BioAssay AID504329 (Southern Research Specialized Biocontainment Screening …, 2011).

The campaign covered roughly 340,000 compounds. About 1,000 (0.29%) were called active. The list is a sample of the results. Entries with a potency or affinity are not part of this list. Values without a mark were called inactive. No stated cut-off is given here; in the data, inconclusive means inhibition above about 27% without an active follow-up result; inactive means below that.

By inhibition is commonly meant the change of the read-out against control, counted positive when it falls.

The assay is described as follows: NS1A inhibition, H1N1 influenza, cell based functional assay (AID 504329). To be noted: percent inhibition, at 12.5 µM, stronger effect = higher value.
As for `CCCCOc1c(Cl)cc(CNC(C)(C)CO)cc1OCC`, the inhibition is -2.92%.
In the case of `Cc1ccc(-c2nn(C)c(=O)c3ccccc23)cc1S(=O)(=O)NCCN1CCOCC1` it was -10.6%.
Under `O=C1C2CCCN2C(c2ccc(F)c(F)c2)N1c1cccc(Cl)c1` (stereo not given) stands -6.3%; under `Cc1cc(OCc2cn3cccnc3n2)ccc1Cl`, 6.77%; under `CCOc1ccc2[nH]c(=O)c(CN(Cc3ccccc3OC)C(=O)c3ccccc3)cc2c1`, 21.1%.
Under `CCOc1ccc(S(=O)(=O)N2CCC(C(=O)OCc3cccc(OC)c3OC)CC2)cc1` stands -13.5%; under `Cc1cccc(N=Nc2ccc(O)c3ncccc23)c1`, 0.95%.
Regarding `Cc1ccc(C)c(N=Nc2ccc(O)c3ncccc23)c1`, the inhibition is 5.69%.
In the case of `CCS(=O)(=O)c1ccc(OC)c(N=Nc2ccc(O)c3ncccc23)c1` it was 9.35%; in that of `COc1cccc(N=Nc2ccc(O)c3ncccc23)c1`, -0.21%; in that of `COc1ccc(C)cc1N=Nc1ccc(O)c2ncccc12`, 6.77%.
In the case of `COc1ccc(N=Nc2ccc(O)c3ncccc23)cc1` it was 2.93%; in that of `O=C(NCc1ccco1)c1nn(-c2ccccc2)c(=O)c2ccccc12`, 0.06%.
Consider `O=C(COC(=O)CSc1ccc2ccccc2c1)NCc1ccc2c(c1)OCO2`, for which the inhibition is 2.14%.
Under `CC(C)(C)CC(C)(C)NCC(O)COc1ccc2c(c1)CCC2` (stereo not given) stands 5.01%; under `Cc1ccc(S(=O)(=O)NC2CCCCC2)c(C)c1NS(C)(=O)=O`, 3.57%; under `Cc1ccc(-c2nn(-c3ccccc3Cl)cc2C(=O)NCC2CCCO2)cc1` (stereo not given), -0.44%.
In the case of `COCCN(CC(=O)Nc1cccc(C)c1C)C(=O)Cc1cccs1` it was -7.25%; in that of `Cc1cc(S(=O)(=O)N(Cc2ccccc2F)C2CC2)ccc1-n1cnnn1`, 6.46%; in that of `O=C(Nc1ccccc1)OCN1C(=O)c2ccccc2C1=O`, 2.63%.
On to `CC(C)(C)C(=O)O/N=C1/C(=O)N(c2ccccc2)c2ccccc21`, for which the inhibition was -9.74%.
Under `CCN(CC)c1ccc(/C=C(\C#N)C(N)=O)cc1` stands 2.41%; under `CCc1ccc(/C=C(/C#N)C(N)=S)cc1`, -1.52%; under `CCN(CC)S(=O)(=O)c1ccc2oc(Nc3ccccc3)nc2c1`, 10.4%.
Under `[O-]c1c[n+](-c2ccc(-[n+]3cc([O-])on3)cc2)no1` stands 3.68%; under `Cc1c(C)c2cccnc2c2ncccc12`, 3.77%.
Under `Cc1ccc2c(C)ccc(O)c2n1` stands -11%; under `Cc1ccnc2c1ccc1ccccc12`, -14.1%; under `Cc1cccc2cccnc12`, -13.9%.
With `Cc1n[nH]c(=O)c2c(NC(=O)CSc3nc4ccccc4c(=O)n3-c3ccc(OC(F)F)cc3)oc(C)c12`, the inhibition is -4.1%.
Under `CC(=O)N(C)C1=Nc2ccc(Cl)cc2C(c2ccccc2)=[N+]([O-])C1` stands -5.29%; under `CCN(Cc1ccccc1)C(=O)COC(=O)CNS(=O)(=O)c1ccc(C)cc1`, -5.52%.
Under `CN(NC(=O)c1ccco1)c1nc2ccccc2nc1C(F)(F)F` stands -6.87%; under `Cc1cc(-c2ccc(C)c(S(=O)(=O)Nc3cccc(CN4CCCC4)c3)c2)on1`, -3.07%; under `COc1ccccc1NC(=O)Nc1ccccc1C(=O)NCCCN1CCOCC1`, -12.4%.
In the case of `CCOc1ccc(N2CC(C(=O)N3CCCc4ccccc43)CC2=O)cc1` (stereo not given) it was 0.32%; in that of `Cc1ccc(S(=O)(=O)N2CCOCC2)cc1NC(=O)C1=NN(c2ccccc2)C(=O)CC1`, -4.05%; in that of `Oc1cccc(Nc2c3ccccc3nc3ccccc23)c1`, 8.39%.
`CCN(CC)CCn1c2ccccc2c2nc3ccccc3nc21`: the inhibition is -13.6%.
As to `Cc1ccccc1N1CCN(C2CCCN(C(=O)c3snnc3C)C2)CC1` (stereo not given), the inhibition is -10.7%.
For `O=C1Nc2ccc(Br)cc2/C1=N\N=C\C1=C(N2CCOCC2)C(=C/c2ccccc2)/CC1`, the inhibition was 20.8%.
Turning to `O=CC1=C(N2CCOCC2)/C(=C\c2ccccc2)CC1`, the inhibition is -9.74%.
In the case of `Cc1ccc(S(=O)(=O)CCC(=O)OCCOc2cccc(Br)c2)cc1` it was -115%.
Under `Cc1cccc(OCCOC(=O)c2c(-c3ccccc3)noc2C)c1` stands -11.5%.
Under `COc1ccc(S(=O)(=O)NCc2cccnc2)cc1NC(=O)c1ccccc1C` stands -8.44%; under `CS(=O)(=O)N(CC(=O)Nc1ccccc1-c1ccccc1)c1ccc(F)cc1`, 1.39%.
For `O=C(Nc1cccc(Cl)c1)c1ccc(-n2cncn2)c([N+](=O)[O-])c1`, the inhibition is 2.4%.
In the case of `CC(C(=O)OCC(=O)c1ccccc1)N1C(=O)c2ccccc2C1=O` (stereo not given) it was -4.62%.
Under `CC(=O)c1cc2c(cc1NC(=O)C1CCC1)OCO2` stands 10.9%.
In the case of `C/C(=N\N=c1/sc2ccccc2n1C)c1ccc(N2CCOCC2)cc1` it was -7.4%; in that of `Cn1c(=Nc2ccc(N3CCOCC3)cc2)ccc2ccccc21`, -15.9%; in that of `Cn1c(N)c(C(=O)CSc2nnc3n2CCCCC3)c(=O)n(C)c1=O`, -13.2%.
Take `CCOc1ccc(CNCCCSc2ncccn2)cc1`: the inhibition is 4.75%.
In the case of `CCOC(=O)N1CCN(C(=O)c2ccc3nc(-c4ccccc4)c(-c4ccccc4)nc3c2)CC1` it was 2.02%; in that of `Cc1ccc(-c2csc(NC(=O)c3ccc([N+](=O)[O-])o3)n2)cc1`, 6.86%; in that of `O=C(Nc1nc(-c2ccccn2)cs1)c1cc2ccccc2o1`, 25.1%.
Consider `O=C(Nc1nc(-c2cccs2)cs1)c1ccc([N+](=O)[O-])o1`, for which the inhibition is -3.14%.
Under `Cc1ccc(C(=O)Nc2nc(-c3cccnc3)cs2)o1` stands -17%; under `COc1ccccc1C(=O)Nc1ccc2c(c1)n(C)c(=O)n2C`, -3.88%.
In the case of `CC(C)CN(C(=O)c1ccc(C(F)(F)F)cc1)c1c(N)n(CC(C)C)c(=O)[nH]c1=O` it was -4.85%.
Turning to `CCCCNC(=S)Nc1ccc2nc(N3CCN(CC)CC3)cc(C)c2c1`, the inhibition was 9.06%.
On to `COc1ccc(OCCCC(=O)Nc2ccc(OC)c(S(=O)(=O)N3CCOCC3)c2)cc1`, for which the inhibition is -7.67%.
Under `CNC(=O)c1ccc(Nc2nnc(C)c3ccccc23)cc1` stands -2.75%.
In the case of `O=C1NCCN1CCN1C(=O)c2ccccc2NC1c1ccccc1` (stereo not given) it was -24.1%.
Under `CC(C)N1C(=O)/C(=C/c2nc3ccccc3c(=O)n2-c2ccccc2)c2ccccc21` stands 27.7%; under `CCn1c(/C=C2\C(=O)N(C(C)C)c3ccccc32)nc2ccccc2c1=O`, -0.25%; under `CC(C)Sc1cc(N2CCCC2)nc(-c2ccccc2)n1`, -8.52%.
As for `COc1ccc(CNC(=O)C2CCCN2C(=O)NC2CCCCC2)cc1` (stereo not given), the inhibition is 8.99%.
Under `COc1ccc(S(N)(=O)=O)cc1N(C)S(=O)(=O)c1ccccc1` stands -8.33%; under `NC1=NC(=Nc2cccc(S(N)(=O)=O)c2)c2ccccc21`, -7.83%.
Take `O=CN1CCc2scc[n+]2-c2ccccc21`: the inhibition is -18.5%.
Under `C=CCNC(=S)N/N=C(\C)c1cccnc1` stands 1.12%.
In the case of `C/C(=N\NC(=O)CCCNc1ccc(C)cc1)c1ccccn1` it was -0.81%; in that of `C/C(=N\NC(=S)Nc1ccc(C)cc1)c1cccc(N)c1`, 3.24%; in that of `C/C(Cc1ccccc1)=N\NC(=O)c1ccccn1`, -7.02%.
Under `COc1ccccc1NC(=O)C/C(C)=N/NC(=O)c1ccccn1` stands 12.6%.
As to `CCCCCC(=O)N/N=C(\C)c1ccccn1`, the inhibition was 5.83%.
Under `C=CCNC(=S)N/N=C(\C)c1ccc(OC)cc1` stands 1.71%.
Under `COc1ccccc1NC(=S)Nc1ccccn1` stands -3.02%; under `CC1(C)Oc2ccc(C(=O)NC3CCCC3)cc2N(CC(=O)NC2CCCCC2)C1=O`, -5.58%.
In the case of `Cc1cc(C)nc(Nc2ccccc2Cl)n1` it was -3.84%; in that of `CN(CC(=O)Nc1ccc2c(c1)OCO2)S(=O)(=O)c1ccc(F)cc1`, 0.79%.
As for `S=C(NCc1ccccn1)Nc1cccc(Cl)c1`, the inhibition is 10.7%.
Under `S=C(NCCc1ccccn1)Nc1cccc(Cl)c1` stands -6.8%; under `Cc1cccc(NC(=S)Nc2ccccn2)c1`, 3.18%; under `C/C(=N\NC(=S)Nc1cccc(C)c1)c1ccccc1`, 2.46%.
For `Cc1nc(-c2ccc(Cl)cc2)sc1C(=O)O`, the inhibition was -5.39%.
In the case of `O=C1COc2ccc(S(=O)(=O)N3CCN(c4ccccc4)CC3)cc2N1` it was 6.48%.
In the case of `CN(CC(=O)N1CCN(C2CCCCC2)CC1)S(=O)(=O)c1cccc2nsnc12` it was 0.79%; in that of `CC(Sc1nnc(-c2cccnc2)o1)C(=O)NC1CCCC1` (stereo not given), -4.28%.
In the case of `CC(=O)N(C)c1ccc(N=Nc2ccc3ncccc3c2)cc1` it was 18.9%.
In the case of `Nc1ccc(N=Nc2ccccc2)cc1`, the inhibition was 10.5%.
Under `c1cnc2ccc(-c3ccc4ncccc4c3)cc2c1` stands 2.05%; under `Cc1ccc2ncccc2c1`, -1.21%.
In the case of `Nc1ccc(N=Nc2ccc(N)cc2)cc1` it was -2.48%.
In the case of `Nc1ccc2ncccc2c1` it was 7.98%; in that of `CC(C)CN(C(=O)c1ccc(=O)n(C)n1)c1c(N)n(Cc2ccccc2)c(=O)[nH]c1=O`, -3.79%.
Take `COc1ccccc1NS(=O)(=O)c1cccc(NC(=O)c2cncc(Br)c2)c1`: the inhibition is -6.77%.
In the case of `COc1cccc(Oc2c(C)oc3c(CN4CCOCC4)c(O)ccc3c2=O)c1` it was 8.63%.
Under `Cn1c(N)c(C(=O)CSc2nc3ccccc3c(=O)n2Cc2ccccc2)c(=O)n(C)c1=O` stands 10.1%.
